What all share (test): NCI-60 one-dose screen, 48 h (100 = growth as untreated, 0 = no growth, -100 = all killed)
Common to all, as to conditions: 10 µM unless noted

The subject of assay [1] is HCT-15 colon.
In assay [2] the test system is HT29 colon.
In assay [3] the test system is SNB-75 CNS.
Assay [4] concerns SNB-19 CNS.
Assay [5] deals with U251 CNS.
Assay [6] relates to PC-3 prostate.
Assay [7] relates to SK-MEL-5 melanoma.
Assay [8] deals with UACC-62 melanoma.
The subject of assay [9] is LOX IMVI melanoma.
Assay [10] has as its system SK-MEL-28 melanoma.

Molecules are shown by their SMILES. The panel holds about 83,000 compounds, 20% with a hit somewhere; the sample as a whole holds those more often.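 Activity criterion: percent growth below 10, measured after cells in 96-well plates were exposed to a single compound concentration for 48 hours.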 A number with no mark means an inactive call. Activity calls are given as the source filed them.

Consider `O=C(CSc1nnc(-c2ccc(Cl)cc2)o1)Nc1ccc(C(=O)/C=C/c2ccccc2)cc1`, for which the growth in assay [1] was 96.7%; in assay [2], 98%; in assay [3] it was 90.4%; in assay [4], 86.9%; in assay [5], 99.3%; in [6], 99.4%. The growth in assay [7] was 98%; in assay [8], 85.6%; in assay [9] it was 85.3%; in assay [10], 105%.

Turning to `CN(C)CCCOc1c(Br)cc(/C=C/C(=O)N(C)CCc2cc(Br)c(OCCCN(C)C)c(Br)c2)cc1Br`, the growth in assay [1] was 9.92% (active); in [2], -19.1% (active); in assay [3], 73.3%; in [4], 48.6%; in assay [5], 7.24% (active); in [6], 65.1%. Besides, the growth in assay [7] is 64.4%; in assay [8], -26.5% (active); in assay [9], -23.1% (active); in [10], -49.4% (active).

In the case of `Cc1cccc(CC(=O)c2ccccc2)n1`, the growth in assay [1] is 93.2%; in assay [2], 82.1%; in [3], 84.6%; in assay [4], 88.7%; in assay [5], 89.6%; in [6] it was 80.5%. Also, the growth in [7] is 96.6%; in [8], 74.7%; in assay [9], 76.5%; in assay [10], 105%.

Consider `O=C1OC(c2ccc(-c3ccccc3)cc2)=C/C1=C/C=C/c1ccccc1`, for which the growth in [1] was 109%; in assay [2], 113%; in assay [3], 92.4%; in assay [4] it was 99.1%; in assay [5], 100%; in [6] it was 105%. In addition, the growth in [7] is 106%; in [8], 96.8%; in assay [9], 99.3%; in [10], 103%.

Take `CC(Cl)(CCl)CS(=O)(=O)c1ccc(Cl)cc1` (stereo not given): the growth in assay [1] was 105%; in assay [2], 103%; in assay [3], 103%; in assay [4], 101%; in assay [5], 94.4%; in [6], 97.7%. Also, the growth is 100% in assay [7], 99.8% in assay [8], 101% in assay [9] and 117% in assay [10].

For the molecule `C=C1C(=O)O[C@H]2[C@H]1CC/C(COC(=O)c1cc(OC)c(OC)c(OC)c1)=C\CC[C@@]1(C)O[C@@H]21`, the growth in assay [1] is -42.8% (active); in assay [2] it was -80.2% (active); in assay [3] it was 45.9%; in [4], 30.5%; in assay [5] it was 9.17% (active); in assay [6], 18.6%. In addition, the growth in [7] is -23.8% (active); in [8] it was -50.7% (active); in assay [9] it was -94.9% (active); in assay [10], -36.5% (active).

Turning to `COc1ccc(CNc2nc3ccccc3c3c(=O)c4ccccc4sc23)cc1OC`, the growth is 90.2% in assay [1]; 73% in assay [2]; 21.8% in assay [3]; 86.5% in [4]; 79.8% in [5]; 72.9% in assay [6]. Moreover, the growth was 78% in assay [7], 68.8% in assay [8], 82.7% in assay [9] and 93.3% in assay [10].

On to `COc1cc(Nc2ncccc2C(=O)Nc2nc3ccc(F)cc3s2)cc(OC)c1OC`, for which the growth in [1] was 76.2%; in assay [2], 79.1%; in assay [3], 73.5%; in [4], 89%; in assay [5], 58.5%; in assay [6], 39.2%. Besides, the growth was 63.9% in [7], 24.4% in assay [8], 57.3% in assay [9] and 84% in [10].

`O=C(O)c1ccccc1C(=O)c1ccc(I)cc1`: the growth is 100% in [1]; 90% in assay [2]; 98.1% in assay [3]; 110% in assay [4]; 102% in assay [5]; 91.2% in [6]. Also, the growth is 102% in assay [7], 105% in assay [8], 91% in assay [9] and 107% in [10].

`Cc1cc(NC(=O)c2cccc(C(F)(F)F)c2)ccc1-n1ccc2c(NC(=O)c3ccccc3)nccc21`: the growth is 92.3% in assay [1]; 94.5% in assay [2]; 91.2% in [3]; 98.4% in assay [4]; 95.7% in assay [5]; 74.6% in assay [6]. Moreover, the growth in [7] was 101%; in assay [8], 96.9%; in assay [9], 101%; in assay [10], 104%.

Consider `COc1cc(CN(c2ccc(Cl)cc2)C2OC(=O)c3ccccc32)cc(OC)c1OC` (stereo not given), for which the growth was 38.2% in assay [1]; 17.9% in [2]; 68.6% in [3]; 74.1% in assay [4]; 36% in assay [5]; 62.6% in assay [6]. In addition, the growth is 73% in assay [7], 45.6% in assay [8], 44.9% in [9] and 67.3% in [10].

As to `ClC1c2ccccc2CCc2ccccc21`, the growth is 88.2% in assay [1]; 74.1% in assay [2]; 81.6% in assay [3]; 111% in [4]; 96.6% in assay [5]; 83.5% in [6]. For the same molecule, the growth was 96.7% in assay [7], 98.5% in assay [8], 93.6% in [9] and 112% in [10].

As for `O=C(NCCNc1nccc(-c2c(-c3cccc(O)c3)nc3sccn23)n1)Nc1cc(C(F)(F)F)cc(C(F)(F)F)c1`, the growth was 79.2% in assay [1]; 63.1% in [2]; 66.1% in [3]; 90.8% in assay [4]; 77% in [5]; 51.2% in assay [6]. Besides, the growth was 59.7% in [7], 54.4% in [8], 60.6% in assay [9] and 68.8% in [10].

For `O=[N+]([O-])c1cccc2cc(S(=O)(=O)O)ccc12`, the growth was 103% in [1]; 87.5% in [2]; 118% in assay [3]; 106% in [4]; 94.7% in [5]; 84% in assay [6]. For the same molecule, the growth was 103% in [7], 100% in assay [8], 92.1% in assay [9] and 111% in [10].

Take `C[C@H]1C=C(C[C@@H](O)CC#CC#CCCCCC[C@@H](O)[C@H]2CCC(=O)O2)C(=O)O1`: the growth was 110% in [1]; 99.1% in assay [2]; 118% in [3]; 102% in assay [4]; 99.4% in assay [5]; 111% in [6]. The growth is 99.8% in assay [7], 95.1% in assay [8], 92.6% in [9] and 123% in assay [10].

Take `COc1ccc(-c2[nH]c3ccccc3c2/C=C(\C#N)S(=O)(=O)c2ccccc2)cc1`: the growth in assay [1] is 24.6%; in assay [2] it was 12.6%; in assay [3], 33.1%; in [4], 30.3%; in assay [5], 24.2%; in [6], 30.9%. Further, the growth in assay [7] was 12.5%; in [8] it was 22.6%; in [9], 28.5%; in [10], 54.2%.

`CC(C)[C@@H]1NC(=O)[C@]2(C)CSC(=N2)c2ccnc(c2)CNC(=O)C[C@@H](/C=C/CCS)OC1=O`: the growth in assay [1] is 52%; in assay [2], 2.76% (active); in assay [3], 25.8%; in assay [4] it was 23.6%; in assay [5], -66.6% (active); in [6] it was 17.7%. In addition, the growth in assay [7] is -88.2% (active); in [8], -36.7% (active); in assay [9], -94.9% (active); in assay [10], 16.6%.

As for `COc1ccc(-c2nnc(SCC(=O)Nc3ccc(C(=O)/C=C/c4ccc(OC)c(OC)c4)cc3)o2)cc1`, the growth in assay [1] is 74.8%; in assay [2], 87.1%; in assay [3], 87.5%; in assay [4] it was 89.6%; in assay [5], 66.9%; in assay [6] it was 79.8%. Further, the growth in assay [7] is 75.9%; in [8], 82.9%; in [9], 77.1%; in assay [10], 99.5%.

`Nc1nc(Nc2ccc(OCc3cccc(F)c3)cc2)c2c(n1)[nH]c1ccc(O)cc12`: the growth in assay [1] was -8.62% (active); in assay [2], -84.2% (active); in assay [3], -63.5% (active); in assay [4] it was 12.3%; in [5], -91% (active); in assay [6] it was 4.64% (active). The growth in assay [7] was -78.1% (active); in assay [8], -75.1% (active); in assay [9] it was -96% (active); in assay [10], -67.4% (active).

Regarding `CCOc1ccc(NC2=C(Cl)C(=O)c3ccccc3C2=O)cc1`, the growth in [1] was -79.9% (active); in assay [2] it was 98.2%; in assay [3] it was 81.3%; in assay [4] it was 62%; in [5], 56.9%; in assay [6], 72.1%. Moreover, the growth in assay [7] was 81.4%; in assay [8] it was 78.6%; in assay [9], -89.7% (active); in assay [10], 46.9%.

On to `Cc1cc(SCc2ccc(Cl)cc2Cl)nc(SCc2ccc(Cl)cc2Cl)n1`, for which the growth in [1] is 93%; in assay [2], 97.9%; in assay [3], 96.1%; in assay [4], 111%; in [5], 105%; in [6], 108%. For the same molecule, the growth in assay [7] was 96.1%; in assay [8], 102%; in assay [9] it was 99.5%; in assay [10], 98.8%.

As for `Cc1ccc2[nH]c3nc4cccnc4c(C)c3c2c1`, the growth in assay [1] is 88.1%; in [2] it was 92.6%; in assay [3], 77.6%; in assay [4], 79%; in assay [5], 75.7%; in assay [6], 92.7%. In addition, the growth was 95.2% in assay [7], 100% in [8], 89.7% in [9] and 119% in assay [10].

Take `COC(=O)c1ccc2c(c1)Oc1ccc(Cl)cc1-c1cc(C)nn1-2`: the growth in assay [1] was 91.6%; in assay [2], 74.3%; in assay [3], 63.3%; in assay [4] it was 68.8%; in assay [5], 19.1%; in assay [6], 76%. Besides, the growth in assay [7] is 86%; in [8] it was 84.7%; in assay [9] it was 57.9%; in assay [10], 106%.

Consider `CCNc1cc(S(=O)(=O)O)ccc1C`, for which the growth in assay [1] was 105%; in assay [2] it was 102%; in [3], 99.4%; in assay [4], 104%; in assay [5], 98.3%; in assay [6], 90.5%. In addition, the growth in assay [7] was 102%; in assay [8] it was 105%; in assay [9], 97.2%; in assay [10], 108%.

In the case of `O=C(Nc1ccc(-n2cc(-c3ccncc3)c(-c3ccc(O)c(Cl)c3)n2)cc1)Nc1ccc(Cl)c(C(F)(F)F)c1`, the growth was 9.15% (active) in assay [1]; 47.9% in assay [2]; 28% in assay [3]; 27.7% in [4]; 5.79% (active) in assay [5]; 1.79% (active) in [6]. Further, the growth in [7] is -73.6% (active); in assay [8] it was 9.18% (active); in assay [9], 16.6%; in [10], 20.1%.

On to `COc1cc(/C=C/C(=O)c2c(C)[n+]([O-])c3ccccc3[n+]2[O-])ccc1O`, for which the growth in assay [1] was 93.5%; in assay [2], 161%; in [3], 162%; in assay [4], 111%; in [5] it was 90.8%; in assay [6] it was 90.6%. In addition, the growth in [7] was 81.6%; in assay [8] it was 110%; in [9], 92.6%; in assay [10], 117%.

Values taken from PubChem BioAssay (NCI).
